# Screen size: about 220,000 compounds; about 2,400 (1.1%) were called active. Roughly 7% stayed inconclusive and do not appear here. Calls follow the shape of the dose curve; as a rule, active = well fitted inhibition curve with a large enough effect; inconclusive = small, poorly fitted or top-dose-only effect, or effect the other way; inactive = no such curve, though single readings can be large or run the other way. Only a selection was taken, and actives are over-represented in it overall.
# Test: qHTS Multiplex Assay to Identify Dual Action Probes in a Cell Model of Huntington: Aggregate Formation (GFP); also: nearly all actives have a fitted effect of over 60% in size
# Conditions: PC12 HttQ103-GFP aggregates, Acumen cytometry, 40 h; series mostly up to 9.22 µM; activity change, negative = inhibition: at the top concentration
# Method in brief: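 Read-out: GFP aggregate count by laser scanning cytometer (488 nm excitation, 500-530 nm emission, 1–25 µm objects >6 SD above background). Cells: PC12, inducible HTTex1-Q103-GFP, 100 nM tebufenozide; compounds titrated.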
# % is scaled to controls: 0 for no effect and ±100 for the full control effect; potency is read from the fitted curve at half-maximal effect.
SMILES,Potency,"activity change, negative = inhibition"
c1ccc2sc(NN=C3CCCC3)nc2c1,,-14.7% [at 46.1 µM] (inactive)
COc1ccc(/C=C/c2nnc(NC(=O)C(C)C)s2)cc1,,3.19% (inactive)
O=c1c2c(ncn1Cc1ccccc1)nc1n2CCC1,,-20.5% [at 46.1 µM] (inactive)
O=C(CS(=O)(=O)c1ccc(C(F)(F)F)cn1)NNC(=O)c1ccccc1,,-20.9% (inactive)
OCC(CO)(CO)NCc1ccc(-c2ccccc2)cc1,11.2 µM (active),
N/C(=N/O)c1cccn1Cc1ccccc1[N+](=O)[O-],,1.61% [at 46.1 µM] (inactive)
Cc1ccc(Cl)c(OCC(=O)NN2CCN(C)CC2)c1,,10.6% (inactive)
CCOC(=O)N1CCN(C(=O)c2ccc(S(=O)(=O)c3ccc(C)cc3)c(NC(C)=O)c2)CC1,,10.1% [at 46.1 µM] (inactive)
COc1ccc(Nc2nc(-c3ccccc3)cs2)cc1,,15.7% [at 46.1 µM] (inactive)
Cc1ccc(NC(=O)c2ccc(CSc3ncnc4nc[nH]c34)cc2)c(C)c1,,12.5% [at 46.1 µM] (inactive)
Cc1[nH]n(-c2cccc(Cl)c2)c(=O)c1/C=N/n1c(C)nc2ccccc2c1=O,,-27.5% [at 46.1 µM] (inactive)
O=C(Nc1ccc(N2CCN(C(=O)c3ccccc3)CC2)c(Cl)c1)c1cccnc1,22.4 µM (active),
NC(=O)c1sc2nc3c(c(-c4ccccc4)c2c1N)CCC3,7.08 µM (active),
c1ccc(-c2nnc(N3CCOCC3)c3ccccc23)cc1,,-30.7% (inactive)
O=C(NCCCN1CCOCC1)c1ccc(N2CCCC2)c([N+](=O)[O-])c1,,3.94% (inactive)
Cc1cc2ncn(CCCCOc3ccccc3)c2cc1C,11.2 µM (active),
CN1/C(=C\C(=O)c2cccnc2Cl)C(C)(C)c2ccccc21,,-10.9% [at 46.1 µM] (inactive)
O=C(C[n+]1cc(-c2ccc(Cl)c(Cl)c2)n2c1CCC2)c1cccs1,,0.87% (inactive)
COc1cc(C(F)(F)F)c(C(=O)N(C)c2ccc(Cl)cc2)cn1,,-6.9% (inactive)
O=C(C1=C(O)C(=O)N(CCOCCO)C1c1ccccn1)c1cccs1 (stereo not drawn),,-9.5% (inactive)
CCC(C)N1C(=O)S/C(=C/c2ccc(Sc3nc4ccccc4[nH]3)o2)C1=O (stereo not drawn),10 µM (active),
Cc1nc(SCC(=O)N2CC(=O)Nc3ccccc32)c2c(C)c(C)sc2n1,,4.03% [at 46.1 µM] (inactive)
CN1CCN(c2nc(Nc3ccc(O)cc3)nc3ccccc23)CC1,,-3.21% [at 46.1 µM] (inactive)

SMILES,Potency,"activity change, negative = inhibition"
CCOC(=O)N1CCN(C(=O)C2CCN(c3ncnc4c3sc3cccc(F)c34)CC2)CC1,10 µM (active),
CC(=O)NC(CC(=O)Nc1nccs1)c1ccccc1 (stereo not drawn),,1.89% (inactive)
CCCC(=O)Nc1ccc(C(=O)N/N=C/c2ccc[nH]2)cc1,,-1.27% [at 46.1 µM] (inactive)
CCOC(=O)C1=C(N)N2C(=O)C(C)SC2=C(C(=O)OCC)C1c1cc(OC)c(OC)c(OC)c1 (stereo not drawn),,-22.1% (inactive)
Cc1cccc(Cn2c(SCCO)nc3c2c(=O)n(C)c(=O)n3C)c1,,-20.3% [at 46.1 µM] (inactive)
O=C(CSc1nc2ccccc2[nH]1)c1cccs1,,9.78% [at 46.1 µM] (inactive)
COc1cccc(OC)c1CN(C)C(=O)c1cnccc1C(F)(F)F,,0.946% (inactive)
c1ccc2c(c1)OCC(CNc1ncnc3nc[nH]c13)O2 (stereo not drawn),,-28.7% [at 46.1 µM] (inactive)
CC(C)(C)c1cc(C(=O)N/N=C/c2ccc([N+](=O)[O-])s2)n[nH]1,,6.94% (inactive)
O=C(O)c1ccc(/C=N/Nc2nc(N3CCCCC3)nc(N3CCCCC3)n2)cc1,,-22.3% (inactive)
O=c1c([N+](=O)[O-])cccn1Cc1ccc(F)cc1Cl,10 µM (active),
O=C(Nc1ccc(Cl)cc1)Nc1ccc(C(=O)N2CCOCC2)cc1,,-21.5% (inactive)
O=C(CNC(=O)c1ccc(-c2ccccc2)cc1)OCc1ccc(Cl)cc1,,17.4% [at 46.1 µM] (inactive)
COc1ccc(OCC(=O)Nc2cc(C)c(Cl)cc2OC)c([N+](=O)[O-])c1,,7.75% [at 46.1 µM] (inactive)
CC(=O)Nc1nc(C)c(-c2csc(Nc3ccc(S(N)(=O)=O)cc3)n2)s1,,-10.9% (inactive)
Cc1nc2ccc(C(=O)O)cc2[nH]1,,2.47% [at 46.1 µM] (inactive)
CCNC(=S)N1CCN(CCN=CC2=C(O)CC(C)(C)CC2=O)CC1,,-0.873% (inactive)
Cc1nn(Cc2ccc(Cl)c(Cl)c2)c(C)c1NC(=O)c1cc(C2CC2)on1,17.8 µM (active),
Cc1ccc(NC(=O)c2ccc(S(=O)(=O)NCC3CCCO3)cc2)cc1C (stereo not drawn),,0.556% (inactive)
Cc1noc(C)c1C(=O)OCC(=O)/C=C1\N(C)c2ccccc2C1(C)C,,-17% [at 46.1 µM] (inactive)
CC(C)(C)c1cc(P(=O)(c2ccccc2)c2ccccc2)ccc1O,,14.2% (inactive)
Cc1nc(=O)c(-c2ccccc2)c(C)n1-c1ccc(Br)cc1,,8.99% (inactive)
Cc1cc(C)cc(NS(=O)(=O)c2ccc(F)cc2)c1,,23.6% (inactive)

SMILES,Potency,"activity change, negative = inhibition"
O=c1[nH]c(N2CCN(Cc3ccc4c(c3)OCO4)CC2)nc2c1CCCC2,,7.27% [at 46.1 µM] (inactive)
Cc1cccc(Cn2c(N3CCN(c4ccccc4)CC3)nc3c2c(=O)n(C)c(=O)n3C)c1,,-27.9% [at 46.1 µM] (inactive)
CC(C)CN(CC(C)C)CC(O)CN(c1ccccc1)S(=O)(=O)c1ccccc1[N+](=O)[O-] (stereo not drawn),,-1.18% (inactive)
Cc1c(C)c(C)c2[nH]c(=S)[nH]c2c1C,,-19.2% (inactive)
CN(Cc1nc(-c2cnccn2)no1)Cc1n[nH]c2c1CCCCC2,,3.15% (inactive)
Cc1nc(CNS(=O)(=O)c2cc([N+](=O)[O-])ccc2C)cs1,,0.787% (inactive)
Cc1cc(N2CCN(Cc3ccc4c(c3)OCO4)CC2)n2ncnc2n1,,-6.11% [at 46.1 µM] (inactive)
CSc1nc(N(C)NC(=O)c2cccc(C)c2)c2ccccc2n1,1.26 µM (active),
COC(=O)C1=C(C)N(C)C(=S)NC1c1ccccc1 (stereo not drawn),3.16 µM (active),
CCCC(=O)Nc1nnc(-c2ccccc2)o1,,-9.12% (inactive)
Cc1ccc(C(=O)O)cc1S(=O)(=O)NCC1CCCO1 (stereo not drawn),3.98 µM (active),
O=C1C2C3C=CC(C4CC34)C2C(=O)N1/N=C/c1ccc(-c2ccccc2[N+](=O)[O-])o1 (stereo not drawn),25.1 µM (active),
CCOC(=O)N1CCN(Cc2nc3c(c(=O)n(C)c(=O)n3C)n2Cc2ccccc2)CC1,,6.2% [at 46.1 µM] (inactive)
O=C1C2C3C=CC(C3)C2C(=O)N1c1ccc(S(=O)(=O)Nc2nccs2)cc1 (stereo not drawn),,28.1% (inactive)
Cc1cc(C(=O)Nc2c(C)nn(Cc3ccccc3)c2C)on1,,-1.37% [at 46.1 µM] (inactive)
Cn1c(SCC(=O)N2CCCc3ccccc32)nc2ccccc2c1=O,7.94 µM (active),
O=c1[nH]n2c(-c3ccccc3)nc(O)c2c2ccccc12,,-14.4% (inactive)
CC1CCCCN1S(=O)(=O)c1ccc(S(=O)(=O)N(CC(=O)Nc2ccccc2)Cc2cccs2)cc1 (stereo not drawn),,-1.27% [at 46.1 µM] (inactive)
O=C(CC(c1ccccc1)c1cc(Cl)ccc1O)NCCN1CCOCC1 (stereo not drawn),,-16.4% (inactive)
O=C(O)c1ccc(NC(=O)C2CCCCC2)cc1,,8.31% [at 46.1 µM] (inactive)
NS(=O)(=O)c1ccc(Nc2nc(-c3ccccc3)cs2)cc1,11.2 µM (active),
O=C(NC(Nc1nc2ccc([N+](=O)[O-])cc2s1)(C(F)(F)F)C(F)(F)F)c1ccccc1,0.126 µM (active),
